Bioassay records from PubChem BioAssay.
RORg inh: ROR gamma (mouse) transcription inhibition. P51450. Drosophila S2 Gal4-RORgamma UAS-luciferase reporter, 20 h. Potency, µM (titrated, usually from 53.6 µM), actives largely listed as inhibitors. 310,000 tested, 5.4% active; note: nearly all actives have a fitted effect of over 60% in size
Target sequence (P51450 whole entry, looked up, the tested form may be a part): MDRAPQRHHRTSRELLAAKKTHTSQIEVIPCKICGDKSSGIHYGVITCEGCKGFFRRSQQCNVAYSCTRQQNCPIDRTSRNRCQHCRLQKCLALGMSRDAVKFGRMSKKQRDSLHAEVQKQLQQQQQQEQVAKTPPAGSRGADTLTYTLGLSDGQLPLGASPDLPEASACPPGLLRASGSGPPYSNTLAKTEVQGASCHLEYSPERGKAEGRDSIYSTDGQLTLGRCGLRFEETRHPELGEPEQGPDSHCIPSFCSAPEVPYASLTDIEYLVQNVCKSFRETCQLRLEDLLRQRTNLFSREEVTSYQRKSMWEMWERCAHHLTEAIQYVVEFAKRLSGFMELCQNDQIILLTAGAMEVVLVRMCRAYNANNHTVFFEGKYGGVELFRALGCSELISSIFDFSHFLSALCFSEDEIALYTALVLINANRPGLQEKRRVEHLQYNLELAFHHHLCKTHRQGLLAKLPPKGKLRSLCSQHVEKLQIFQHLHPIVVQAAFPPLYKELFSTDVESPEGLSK
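Schneider cells (Drosophila), stable Gal4 DBD–ROR gamma + UAS-luc; 1 hr cmpd preincubation; Cu2+ induction 700 uM final; 20 hr ambient; luminescence.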
Sfp PPTase inh: inhibitors of Bacillus subtilis Sfp phosphopantetheinyl transferase | 310,000 tested, 3.5% active | Biochemical Sfp PPTase activity, qHTS | Potency, µM, actives largely listed as inhibitors | Q9F4F7;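 note: the enzyme is Sfp with the accession as filed and its product quenches rhodamine fluorescence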
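With Hepes-Na pH 7.6 buffer containing 10 mM MgCl2, Sfp (15 nM) modified BHQ-2-YbbR (12.5 uM) using rhodamine-CoA (5 uM). Two reads 30 minutes apart at 525/598 nm yielded each well's rate.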
ALDH1A1 inh: ALDH1A1 (human) enzyme inhibition; P00352; Purified ALDH1A1, NADH fluorescence, propionaldehyde substrate; Potency, µM (series often up to 75.3 µM), hits mostly inhibitors; 220,000 tested, 7.3% active; active = well fitted inhibition curve with a large enough effect, not every such curve was filed as active; inconclusive = small, poorly fitted or top-dose-only effect, or another doubt; inactive = no such curve, though single readings can be large or run the other way
PLK1 PBD inh: PLK1 (human) polo-box domain binding inhibition. Plk1 PBD binding of FITC phosphopeptide, fluorescence polarization. Potency, µM, most hits filed as inhibitors. 360,000 tested, 2.8% active; note: series mostly up to about 57 µM; nearly all actives have a fitted effect of over 65% in size
Gal4-VP16 FLuc: Gal4-VP16 reporter inhibition counter-screen; Drosophila S2 Gal4-VP16 UAS-luciferase, luminescence, 20 h; 310,000 tested, 3.5% active; Potency, µM (highest dose often 53.6 µM), hits mostly inhibitors;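 note: Gal4-VP16 expression switched on by copper sulfate through the metallothionein promoter; nearly all actives have a fitted effect of over 50% in size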
Each line names hits and unclear results; the compound was inactive in the other large screens; ! = a repeat was not active. The list is not random: actives were taken first. Their share in the collection is about 12%. Unless noted, calls come from the whole dose curve; as a rule, active = well fitted curve in the direction sought with a large enough effect; inconclusive = small, poorly fitted or top-dose-only effect, or another doubt; inactive = no such curve, though single readings can be large; an effect the other way counts as inactive or inconclusive.

Cc1ccc2c(c1)-c1cc(C)ccc1C2=O	none (no result: RORg inh, Sfp PPTase inh, ALDH1A1 inh, Gal4-VP16 FLuc)
COc1ccc(/C(N)=N/OC(=O)/C=C/c2ccccc2)cc1	ALDH1A1 inh inconclusive
CC(C)(C)C1CCc2c(sc(NC(=O)C3CC=CCC3C(=O)O)c2C#N)C1 (stereo not given)	RORg inh inconclusive, ALDH1A1 inh 7.1µM, PLK1 PBD inh 21µM
Oc1ccc(-c2nnc(SCC3CCCCC3)o2)cc1	RORg inh 3.2µM, Gal4-VP16 FLuc 8.9µM
COC(=O)c1cc(S(=O)(=O)N2c3ccccc3CC2C)c[nH]1 (stereo not given)	PLK1 PBD inh 30µM (no result: ALDH1A1 inh)
COC(=O)c1ccc(OC(=O)C2CC(=O)N(c3cccc(C)c3)C2)cc1 (stereo not given)	ALDH1A1 inh 17.8µM
COc1ccccc1-n1c(-c2ccc(NS(C)(=O)=O)cc2)n[nH]c1=S	ALDH1A1 inh inconclusive
CCOc1ccc(N2C(=O)CC(Sc3ccccc3C(=O)O)C2=O)c([N+](=O)[O-])c1 (stereo not given)	RORg inh inconclusive, Sfp PPTase inh 13µM, ALDH1A1 inh 1µM, PLK1 PBD inh 27µM, Gal4-VP16 FLuc inconclusive
CC1(C(=O)Nc2cccc(NS(C)(=O)=O)c2)Cc2c(-c3ccc(C(N)=O)cc3)ccnc2O1 (stereo not given)	none (no result: RORg inh, Sfp PPTase inh, ALDH1A1 inh, Gal4-VP16 FLuc)
Nc1nc(-c2ccc3c(c2)OCCO3)cs1	ALDH1A1 inh inconclusive
O=C(C1CCCN(S(=O)(=O)c2ccc(Br)s2)C1)N1CCCCCC1 (stereo not given)	RORg inh inconclusive, ALDH1A1 inh 5.6µM, Gal4-VP16 FLuc inconclusive
O=C1c2sc3nc4c(c(=O)n3c2C(=O)N1c1ccccc1)CCC4	Sfp PPTase inh inconclusive, ALDH1A1 inh inconclusive, PLK1 PBD inh 21µM
COc1ccc(C(=O)N/N=C/c2c[nH]c3ccccc23)cc1	none (no result: ALDH1A1 inh)
CCN1CCc2nc3sc(C(=O)N4CCc5ccccc5C4)c(N)c3cc2C1	Sfp PPTase inh 44.7µM (no result: ALDH1A1 inh)
CCCCn1c2ccc(F)cc2c2nnc(NN)nc21	RORg inh inconclusive, ALDH1A1 inh 2.2µM
CCOC(=O)C1(C)CCCN(C(=O)c2ccc(OC(F)F)cc2)C1 (stereo not given)	none (no result: RORg inh, Sfp PPTase inh, ALDH1A1 inh, Gal4-VP16 FLuc)
O=C(C1CCCN(S(=O)(=O)c2ccc(Br)s2)C1)N1CCN(c2ccccc2)CC1 (stereo not given)	RORg inh inconclusive (no result: ALDH1A1 inh)
O=C(COc1ccccc1)NC(NC(=S)Nc1ccccc1C(=O)O)C(Cl)(Cl)Cl (stereo not given)	ALDH1A1 inh inconclusive, PLK1 PBD inh 27µM
O=C(CN1CC(=O)Nc2ccccc21)Nc1ccc(F)c(F)c1	Sfp PPTase inh 40µM, ALDH1A1 inh 6.3µM
COC(=O)COc1ccc(S(=O)(=O)Nc2cc(OC)ccc2OC)cc1	RORg inh 5µM, Gal4-VP16 FLuc 25µM (no result: PLK1 PBD inh)
CCOC(=O)c1c(NC(=O)Cn2nc(C(F)F)cc2C(F)F)sc(C)c1C	RORg inh inconclusive, ALDH1A1 inh inconclusive
CCc1nnc(NC(=O)C2CC(=O)N(c3ccc(C)cc3)C2)s1 (stereo not given)	Sfp PPTase inh 50.1µM
COc1cc(OC)cc(C2=Nn3c(nnc3-c3ccccc3OC)SC2)c1	none (no result: ALDH1A1 inh, PLK1 PBD inh)
Cc1c(CCOC(=O)c2ccc(Cl)cc2Cl)sc[n+]1CC(=O)c1ccccc1	none (no result: RORg inh, Sfp PPTase inh, ALDH1A1 inh, Gal4-VP16 FLuc)
COc1ccc(C(=O)CCC(=O)O)c2ccccc12	none (no result: ALDH1A1 inh, PLK1 PBD inh)
COc1ccccc1NC(=S)N(Cc1cccnc1)Cc1ccco1	RORg inh inconclusive
CC(C)Oc1ccc(OCCn2c(=S)[nH]c3c(N)ncnc32)cc1	Sfp PPTase inh 50.1µM, ALDH1A1 inh 10µM, PLK1 PBD inh 10.6µM
COc1cccc(NC(=S)Nc2ccc(F)cc2)c1	RORg inh 16µM, Gal4-VP16 FLuc inconclusive (no result: ALDH1A1 inh)
COc1cc(SC)ccc1C(=O)OCC(=O)NCCNC(=O)COC(=O)c1ccc(SC)cc1OC	none (no result: ALDH1A1 inh)
CC(=O)NCC(=O)OCC(=O)N1c2ccccc2Sc2ccccc21	ALDH1A1 inh 25µM, Gal4-VP16 FLuc inconclusive
Cc1cnc(NC(=O)CSc2ncc(-c3ccccc3)n2Cc2ccco2)s1	RORg inh 11.2µM
COC(=O)c1cc(S(=O)(=O)NCCN2CCN(c3ccccc3F)CC2)c[nH]1	PLK1 PBD inh 21µM (no result: ALDH1A1 inh)
CCOCCn1c(CN2CCN(c3ccc(F)cc3)CC2)nc2c1c(=O)n(C)c(=O)n2C	ALDH1A1 inh inconclusive, Gal4-VP16 FLuc inconclusive
CC(=O)NC(NC(C)=O)c1ccc(Br)cc1	none
CC(C)CNC(=S)Nc1ccccc1F	RORg inh 6.31µM, Sfp PPTase inh inconclusive, Gal4-VP16 FLuc 4.47µM
Cc1ccc(NS(=O)(=O)c2cc(Br)cnc2N)c(Cl)c1	none (no result: ALDH1A1 inh)
